High-throughput results deposited in PubChem BioAssay by National Center for Advancing Translational Sciences (NCATS).
Compounds with a hit are over-represented: about 4.4% of the library has one in this group of screens.
USP1 inh: blocks the human USP1/UAF1 deubiquitinase complex. O94782. recombinant USP1/UAF1, Ub-Rhodamine cleavage fluorescence. Potency, µM (doses to about 57.1 µM), actives largely listed as inhibitors. actives 0.23% (n = 390,000). AID 743255; active means well fitted inhibition curve with a large enough effect; inconclusive means small, poorly fitted or top-dose-only effect; inactive means no such curve, though single readings can be large or run the other way; further: nearly all actives have a fitted effect of over 60% in size
Target sequence (O94782 whole entry, looked up): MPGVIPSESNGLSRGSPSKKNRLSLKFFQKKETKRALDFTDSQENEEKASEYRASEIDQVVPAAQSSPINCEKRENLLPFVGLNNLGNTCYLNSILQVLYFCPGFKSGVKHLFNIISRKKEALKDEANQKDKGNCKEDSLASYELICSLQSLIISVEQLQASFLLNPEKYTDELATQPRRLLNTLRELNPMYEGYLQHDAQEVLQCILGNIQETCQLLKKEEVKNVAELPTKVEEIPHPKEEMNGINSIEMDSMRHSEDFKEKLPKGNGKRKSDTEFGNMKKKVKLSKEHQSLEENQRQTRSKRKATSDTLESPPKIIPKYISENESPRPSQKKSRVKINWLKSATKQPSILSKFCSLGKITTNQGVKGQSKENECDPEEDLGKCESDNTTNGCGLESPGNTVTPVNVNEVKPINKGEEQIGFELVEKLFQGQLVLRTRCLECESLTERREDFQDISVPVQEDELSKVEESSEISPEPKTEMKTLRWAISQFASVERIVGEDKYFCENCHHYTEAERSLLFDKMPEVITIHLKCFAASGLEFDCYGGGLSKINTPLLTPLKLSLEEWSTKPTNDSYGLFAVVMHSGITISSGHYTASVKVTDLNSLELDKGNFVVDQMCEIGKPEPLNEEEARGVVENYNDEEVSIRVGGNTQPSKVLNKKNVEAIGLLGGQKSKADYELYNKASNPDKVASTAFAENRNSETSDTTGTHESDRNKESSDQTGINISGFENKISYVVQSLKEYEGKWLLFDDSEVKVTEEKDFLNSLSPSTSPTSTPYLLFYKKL
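1 nM enzyme complex + cpd, 15 min RT; start with Ub-Rho 150nM final; kinetic fluorescence ex 480/em 540, 6 reads q60 s. Buffer 50mM HEPES pH 7.8, 0.5mM EDTA, 0.1 mg/ml BSA, 1mM TCEP, 0.01% Tween-20.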
D1 ag: agonists of human D1 dopamine receptor | actives 1% (n = 360,000) | HEK293 T-REx D1 cells, calcium flux, agonist mode | activation, % at 2 µM | P21728
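Inducible HEK293 T-REx D1 cells, force-coupled to calcium signalling, were plated at 4000 cells/well with tetracycline and held overnight at 30 C. After no-wash calcium dye loading, compound-evoked calcium rise over 180 s flagged agonists.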
TRHR enhancer: allosteric enhancers of human TRH receptor; P34981; TRHR cells, fluo-8 calcium fluorescence, EC20 TRH enhancement; enhancement, % at 2 µM; actives 0.66% (n = 360,000); AID 493056; in the data active means enhancement above about 30%
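Enhancer read-out: after compound pinning and an initial kinetic agonist-mode read, an EC20 of TRH (10 nM final) was injected and fluo-8 calcium signal (Ex 480/Em 530) followed at 1 s/cycle for 100 cycles in TRHR-expressing cells.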
D1 PAM: human D1 dopamine receptor positive modulation. P21728. HEK293 TREx D1 cells, calcium flux, dopamine EC20 potentiation. potentiation, % at 10 µM. actives 0.036% (n = 360,000). AID 504651; in the data active means potentiation above about 30%
D1 antag: blocks dopamine activation of the human D1 receptor. P21728. activity change, negative = inhibition, % at 10 µM. HEK293 TREx D1 cells, calcium flux, dopamine EC80; active compounds read low. actives 3.2% (n = 360,000). AID 504652; in the data active means activity change below about -30%
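Antagonism measured as reduced calcium response to an EC80 dopamine addition following 180 s compound pre-read; cells were inducible HEK293 Trex D1 plated overnight at 30 C, read kinetically at 1 cycle/sec.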
TRHR ag: agonists of human TRH receptor. TRHR cells, calcium flux fluo-8, FDSS agonist mode. activation, % at 2 µM. actives 0.18% (n = 360,000)
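Fluo-8-loaded TRHR cells; 10 s baseline, compound added, kinetic Ca2+ fluorescence read 1/s, agonist mode.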
Each line names hits and unclear results; the compound was inactive in the other large screens. Unless noted, no stated cut-off is given here; in the data, active means activation above about 30%; inactive means the rest.

COc1ccc(Br)cc1CNC(=O)c1cnc2sc(N3CCC(C)CC3)nn2c1=O	none
Nc1nn(-c2ccccc2)nc1C(=O)OCc1c(F)cccc1Cl	none
O=C(CSc1cn(CC(=O)N2CCOCC2)c2ccccc12)Nc1ccccc1C(F)(F)F	USP1 inh inconclusive
N#Cc1c(N)n(-c2cccc(Cl)c2)c2nc3ccccc3nc12	USP1 inh inconclusive
O=S(=O)(c1ccc(F)c(F)c1F)N1CCN(C(=S)NC2CC3CCC2C3)CC1 (configuration not stated)	D1 antag -30
C[C@@H]1CN([C@H](C)CO)S(=O)(=O)c2ccc(Br)cc2O[C@@H]1CN(C)Cc1ccc(-c2ccccc2)cc1	USP1 inh 25µM (no result: D1 ag, TRHR enhancer, D1 PAM, D1 antag, TRHR ag)
COc1ccc(CCn2c(=O)c3cccnc3n(Cc3ccc([N+](=O)[O-])cc3)c2=O)cc1OC	D1 antag -46.2
COC(=O)c1ccc(CSc2nnc(Nc3ccc(OC)cc3)s2)o1	D1 antag -30
C=CCSc1nnc(CC(OC)OC)n1-c1ccccc1	D1 antag -37
Cc1cccc(OCCC(=O)NCC(=O)Nc2c(C)cccc2C)c1	TRHR enhancer 31.1
Cc1ccc(Sc2c(C)nn(C(=O)COc3ccccc3)c2C)cc1	none
CCc1ccc(/C=C2\SC(=S)N(CCC(=O)NCCCN3CCOCC3)C2=O)cc1	D1 antag -37
CCOC(=O)c1[nH]c(CN2CCN(c3ccc(OC)cc3)CC2)c(C(=O)OCC)c1C	D1 ag 64 (no result: D1 PAM)
Cc1c(-c2ccc(O)cc2)nc2nc(-c3ccccc3)c(-c3ccccc3)nn12	D1 ag 85.6 (no result: USP1 inh)
Cc1ccc(S(=O)c2ccc([N+](=O)[O-])c3nonc23)cc1 (configuration not stated)	USP1 inh 16µM (no result: D1 ag, TRHR enhancer, D1 PAM, D1 antag, TRHR ag)
COC(=O)C1=C(C)N(Cc2ccccc2)C(=NCCc2ccccn2)N[C@H]1c1cccc(C(F)(F)F)c1	D1 ag 34
NC(=O)c1ccc([N+](=O)[O-])cc1SCc1ccccc1	none
CC(=O)c1cc(C(=O)Nc2cc(C)cc(C)c2)c2ccccn12	none
Cc1ccc(-c2nnc(-n3nc(C)cc3C)c3ccccc23)cc1	TRHR enhancer 30
CCOCCCN(C(=O)Nc1ccc(CC)cc1)C1CCN(C(C)=O)CC1	none
Nc1c(-c2nc(-c3ccc4c(c3)OCO4)cs2)c2ccccn2c1C(=O)c1ccccc1	D1 antag -41
COc1ccc(C(=O)C2CCCN(Cc3cn[nH]c3-c3ccc(F)cc3)C2)cc1OC (configuration not stated)	none
COc1ccc(NC(=O)Nc2ccc([N+](=O)[O-])cc2)cn1	D1 ag 35.0, D1 antag -51.8
c1ccc(COc2ccc(OCCCCN3CCCCC3)cc2)cc1	D1 ag 41.5, D1 antag -35.2
CCn1nc(-c2ccccc2)c(-c2ccccc2)c(C(=O)OCCOC)c1=O	none
COc1cc(/C=N/NC(=O)c2cccnc2)ccc1OCC(=O)N1CCOCC1	TRHR enhancer 33.5
Cc1cccc(Cn2c(=O)n(CCc3ccccc3)c(=O)c3sc4ccccc4c32)c1	none
COc1ccc(NC2=NC3(CCCCC3)N=C(N)N2)cc1	D1 antag -87.3
CCCCc1nc2ccccc2c(N)c1CCC (tested in a mixture with another compound)	D1 ag 50.4, D1 antag -46.9
CC(C)(C)C(=O)Cn1nc(Cl)nc1Cl	TRHR enhancer 32
O=C(c1ccco1)[C@@H]1[C@@H]2C(=O)N(c3ccc(Br)cc3)C(=O)[C@@H]2C2c3ccccc3C=CN21 (some centres not stated)	USP1 inh 16µM
CCCC[C@]12Cc3cc(C#N)ccc3C(O1)c1c(cc(-c3ccccc3)oc1=O)O2	none (no result: USP1 inh)
COc1ccc(Cl)cc1NC(=O)c1cc(C)nn1-c1ccccc1	USP1 inh inconclusive
Cc1ccc(-c2nnc(Nc3ccc(Br)cc3)c3ccccc23)cc1S(=O)(=O)N1CCN(C)CC1	none
O=C(NCC(c1ccco1)S(=O)(=O)c1cccs1)c1c(F)cccc1F (configuration not stated)	none (no result: D1 antag)
COc1ccc(CCN2CC34C=CC(O3)C(C(=O)NCc3ccccc3Cl)C4C2=O)cc1OC (configuration not stated)	none
CCCN(CCC)CC(O)Cn1cc(/C=C/C(=O)c2ccc(OCC)cc2)c2ccccc21 (configuration not stated)	D1 ag 69, D1 antag -32
CC(C)CC(=O)Nc1c(C(=O)N2CCN(c3ccccc3)CC2)oc2ccccc12	USP1 inh inconclusive
O=C(NCCCN1CCN(c2cccc(Cl)c2)CC1)Nc1ccccc1C(F)(F)F	D1 ag 32.4, D1 antag -55.3
CC(=O)C1=C(C)Nc2ncnn2C1c1cccc(OCc2ccccc2)c1 (configuration not stated)	D1 antag -31.3
O=C(CCN1C(=O)/C(=C\c2ccccc2F)SC1=S)N1CCOCC1	none (no result: D1 ag, TRHR enhancer, D1 PAM, D1 antag, TRHR ag)
CCOC(=O)c1ccc(NC(=O)Nc2cc3c(cc2N2CCCC2)n(C)c(=O)n3C)cc1	D1 antag -32
COc1cc(C2CC(=O)OC3=C2C(=O)CC(C)(C)C3)cc(OC)c1OC (configuration not stated)	TRHR enhancer 32.8
Oc1ccc(C=NC2CCCCC2)cc1	D1 antag -35.1
Cc1ccccc1CCN1CCCC(CN(C)CC(C)(C)C)C1 (configuration not stated)	D1 antag -53.9
OCCNCc1cc(Br)ccc1OCc1ccc(Cl)cc1Cl	D1 ag 38
CCOC(=O)c1c(C)n(C)c2ccc(OC)c(NC(=O)CN3CCSCC3)c12	none
CNC(=O)COc1ccc(Nc2nnc(-c3ccc(C)c(S(=O)(=O)NC(C)(C)C)c3)c3ccccc23)cc1	D1 antag -31
Cc1ccc(NC(=O)C2CCCN(C(=O)c3cnn(-c4ccc(F)cc4)c3-n3cccc3)C2)c(Cl)c1 (configuration not stated)	none
CN(C(=O)Cn1cc(S(=O)(=O)Cc2ccccc2Cl)c2ccccc21)c1ccccc1	none
Cc1ccc(CN(Cc2ccco2)C(=O)c2oc3ccc(C)cc3c2C)cc1	D1 ag 37.0
COC(=O)c1c(SC)nc2ccccc2c1OCc1ccc(C)cc1C	none
CCCCNC(=O)COC(=O)c1cc(Br)ccc1Cl	D1 antag -31
COc1ccc(-c2cccc(C3CC=CC4C3C(=O)N(Cc3ccccc3)C4c3ccc(C(F)(F)F)cc3)c2)cc1 (configuration not stated)	none
CCCCC(=O)Nc1ccc(Cl)cn1	USP1 inh inconclusive
O=C(O)c1cc(O)c2c(c1)[C@@H]([C@H]1c3cc(C(=O)O)cc(O)c3C(=O)c3c(O[C@@H]4O[C@H](CO)[C@@H](O)[C@H](O)[C@H]4O)cccc31)c1cccc(OC3O[C@H](CO)[C@@H](O)[C@H](O)[C@H]3O)c1C2=O (some centres not stated)	USP1 inh 5.6µM
CC(=O)c1c(C)[nH]c(C(=O)CN2C(=O)NC(C)(c3ccc(C)cc3)C2=O)c1C (configuration not stated)	D1 ag 33.0
COc1cc(Cl)c(NC(=O)c2cc(CN3CCCC3)on2)c(OC)c1	none
COCCn1c(C)cc(O)c(C(c2ccccc2)N2CCC(C)CC2)c1=O (configuration not stated)	USP1 inh inconclusive
O=C(NNC(=S)NC(=O)c1ccc(Br)cc1)c1cccc([N+](=O)[O-])c1	D1 ag 32.2
NC(=O)NOCc1ccc(Cl)cc1Cl	none
Cn1nc(CC(=O)Nc2ccc3c(c2)OCCO3)c2ccccc2c1=O	none
